In PubChem BioAssay (NCATS):
Results filed as inconclusive are left out. Activity calls are given as the source filed them. The call rests on the fitted dose curve; in most records, active means well fitted curve in the direction sought with a large enough effect; inconclusive means small, poorly fitted or top-dose-only effect, or another doubt; inactive means no such curve, though single readings can be large; an effect the other way counts as inactive or inconclusive. Where a SMILES comes first, the peptide text is derived from it. [ ]: non-standard residue; d: D form. dPhe(4-Cl) = N[C@H](Cc1ccc(Cl)cc1)C(=O)O; d2Nal = N[C@H](Cc1ccc2ccccc2c1)C(=O)O; dCit = NC(=O)NCCC[C@@H](N)C(=O)O; d3Pal = N[C@H](Cc1cccnc1)C(=O)O

Legend:
C33A = assay: Primary qHTS to identify gynecologic anti-cancer compounds using libraries of approved drugs and bioactive compounds (AID 1345084); conditions: Gynecologic cancer cell panel viability, ATPlite luminescence, 48 h; series mostly up to 57.5 µM; further: nearly all actives have a fitted effect of over 55% in size; further: potency means the concentration at half of the fitted maximal effect
Summary of the method: (§1)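 In this quantitative HTS, cell killing is estimated from loss of ATP-dependent luciferase light. Cells see five compound concentrations over a 48 h exposure.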

CAOV3 = assay: as above; conditions: Gynecologic cancer cell panel viability, ATPlite luminescence, 48 h; series mostly up to 57.5 µM
Summary of the method: as §1

CASKI = assay: as above; conditions: Gynecologic cancer cell panel viability, ATPlite luminescence, 48 h; series mostly up to 57.5 µM
Summary of the method: as §1

Es-2 = assay: as above; conditions: Gynecologic cancer cell panel viability, ATPlite luminescence, 48 h; series mostly up to 57.5 µM
Summary of the method: as §1

HeLa = assay: as above; conditions: Gynecologic cancer cell panel viability, ATPlite luminescence, 48 h; series mostly up to 57.5 µM
Summary of the method: as §1

Hek293T = assay: as above; conditions: Gynecologic cancer cell panel viability, ATPlite luminescence, 48 h, control line for the selectivity index; series mostly up to 57.5 µM
Summary of the method: as §1

JEG-3 = assay: as above; conditions: Gynecologic cancer cell panel viability, ATPlite luminescence, 48 h; series mostly up to 57.5 µM
Summary of the method: as §1

OV90 = assay: as above; conditions: Gynecologic cancer cell panel viability, ATPlite luminescence, 48 h; series mostly up to 57.5 µM
Summary of the method: as §1

PA-1 = assay: as above; conditions: Gynecologic cancer cell panel viability, ATPlite luminescence, 48 h; series mostly up to 57.5 µM
Summary of the method: as §1

Tov-21-G = assay: as above; conditions: Gynecologic cancer cell panel viability, ATPlite luminescence, 48 h; series mostly up to 57.5 µM
Summary of the method: as §1

Tov112D = assay: as above; conditions: Gynecologic cancer cell panel viability, ATPlite luminescence, 48 h; series mostly up to 57.5 µM
Summary of the method: as §1

SKOV3 = assay: as above; conditions: Gynecologic cancer cell panel viability, ATPlite luminescence, 48 h; series mostly up to 57.5 µM
Summary of the method: as §1

[1] = qHTS assay to identify inhibitors of the type 1 interferon - major histocompatibility complex class I in skeletal muscle: Counter screen cell viability and HiBit confirmation (AID 1347412); conditions: iHSKM muscle cells + IFN-b, HiBiT or CellTiter-Glo, 24 h, at 45.9 µM (top of the series); further: nearly all actives have a fitted effect of over 60% in size
Summary of the method: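 Luminescence read-out: Nano-Glo HiBiT lytic signal from C-terminally HiBiT-tagged HLA-B in CRISPR-edited human myoblasts, plus CellTiter Glo ATP as viability counter screen. IFN-beta 4.0 ng/ml; 24 hrs treatment at 37 C, 5% CO2.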
On the % scale 0 is the no-effect control and ±100 the full control effect.

CC(=O)N[C@H](Cc1ccc2ccccc2c1)C(=O)N[C@H](Cc1ccc(Cl)cc1)C(=O)N[C@H](Cc1cccnc1)C(=O)N[C@@H](CO)C(=O)N[C@@H](Cc1ccc(O)cc1)C(=O)N[C@H](CCCNC(N)=O)C(=O)N[C@@H](CC(C)C)C(=O)N[C@@H](CCCN=C(N)N)C(=O)N1CCC[C@H]1C(=O)N[C@H](C)C(N)=O (Ac-[d2Nal][dPhe(4-Cl)][d3Pal]SY[dCit]LRP[dA]-NH2)
inactive: Potency (C33A) | Potency (CAOV3) | Potency (CASKI) | Potency (Es-2) | Potency (HeLa) | Potency (Hek293T) | Potency (JEG-3) | Potency (OV90) | Potency (PA-1) | Potency (Tov-21-G) | Potency (Tov112D)

CC1(C)CC[C@]2(C(=O)O)CC[C@]3(C)C(=CCC4[C@@]5(C)C[C@@H](O)[C@H](O)C(C)(C)C5CC[C@]43C)C2C1 (stereo not given in full)
inactive: Potency (C33A) | Potency (CAOV3) | Potency (CASKI) | Potency (Es-2) | Potency (HeLa) | Potency (Hek293T) | Potency (JEG-3) | Potency (OV90) | Potency (PA-1) | Potency (Tov-21-G) | Potency (Tov112D)

C=CC1C(OC2OC(CO)C(O)C(O)C2O)OC=C(C(=O)OC)C1CC1CC(=O)CC(CCc2ccc(O)cc2)O1 (stereo not given)
inactive: Potency (C33A) | Potency (CAOV3) | Potency (CASKI) | Potency (Es-2) | Potency (HeLa) | Potency (Hek293T) | Potency (JEG-3) | Potency (OV90) | Potency (PA-1) | Potency (SKOV3) | Potency (Tov112D)

CC1(C)CC[C@]2(C(=O)O[C@@H]3O[C@H](CO[C@@H]4O[C@H](CO)[C@@H](O)[C@H](O)[C@H]4O[C@@H]4O[C@H](CO)[C@H](O)[C@H](O)[C@H]4O)[C@@H](O)[C@H](O[C@@H]4O[C@H](CO)[C@@H](O)[C@H](O)[C@H]4O)[C@H]3O)CC[C@]3(C)C(=CCC4[C@@]5(C)CC[C@H](O[C@@H]6OC[C@@H](O)[C@H](O)[C@H]6O)[C@@](C)(C(=O)O)C5CC[C@]43C)[C@@H]2C1 (stereo not given in full)
inactive: activity change, negative = cytotoxicity (C33A) -13.6% [at 6.55 µM] | activity change, negative = cytotoxicity (CAOV3) 6.72% [at 6.55 µM] | activity change, negative = cytotoxicity (CASKI) -6.95% [at 6.55 µM] | activity change, negative = cytotoxicity (Es-2) 3.44% [at 6.55 µM] | activity change, negative = cytotoxicity (HeLa) 0.826% [at 6.55 µM] | activity change, negative = cytotoxicity (Hek293T) 8.22% [at 6.55 µM] | activity change, negative = cytotoxicity (JEG-3) -2.73% [at 6.55 µM] | activity change, negative = cytotoxicity (OV90) 3.06% [at 6.55 µM] | activity change, negative = cytotoxicity (PA-1) -1.12% [at 6.55 µM] | activity change, negative = cytotoxicity (SKOV3) 19.9% [at 6.55 µM] | activity change, negative = cytotoxicity (Tov-21-G) 4.04% [at 6.55 µM] | activity change, negative = cytotoxicity (Tov112D) 5.73% [at 6.55 µM]

Clc1cc2c(NC3CCCC3)nnc(-c3ccncc3)c2cc1Cl
inactive: Potency (C33A) | Potency (CAOV3) | Potency (CASKI) | Potency (Es-2) | Potency (HeLa) | Potency (Hek293T) | Potency (JEG-3) | Potency (OV90) | Potency (PA-1) | Potency (Tov-21-G) | Potency (Tov112D)

OC[C@H]1O[C@@H](Oc2ccccc2)[C@H](O)[C@@H](O)[C@@H]1O
inactive: Potency (C33A) | Potency (CAOV3) | Potency (CASKI) | Potency (Es-2) | Potency (HeLa) | Potency (Hek293T) | Potency (JEG-3) | Potency (OV90) | Potency (PA-1) | Potency (Tov-21-G) | Potency (Tov112D)

CC(C)[C@@H]1C(=O)N(S(C)(=O)=O)[C@@H]2CCN(C(=O)/C=C/CN3CCCCC3)[C@H]21
inactive: Potency (C33A) | Potency (CAOV3) | Potency (CASKI) | Potency (Es-2) | Potency (HeLa) | Potency (Hek293T) | Potency (JEG-3) | Potency (OV90) | Potency (PA-1) | Potency (Tov-21-G) | Potency (Tov112D)

COC1C(=O)CCC2(CO2)C1(O)C1(C)OC1CC=C(C)C (stereo not given)
inactive: Potency (C33A) | Potency (CAOV3) | Potency (CASKI) | Potency (Es-2) | Potency (HeLa) | Potency (Hek293T) | Potency (JEG-3) | Potency (OV90) | Potency (PA-1) | Potency (SKOV3) | Potency (Tov112D)

CC(NC(=O)CCc1nc2ccccc2c(=O)[nH]1)c1ccccc1 (stereo not given)
inactive: Potency (C33A) | Potency (CAOV3) | Potency (CASKI) | Potency (Es-2) | Potency (HeLa) | Potency (Hek293T) | Potency (JEG-3) | Potency (OV90) | Potency (PA-1) | Potency (Tov-21-G) | Potency (Tov112D)

COC(=O)C1=C2Nc3ccccc3C23CCN2CCCC(C(C)O)(C1)C23 (stereo not given)
inactive: Potency (C33A) | Potency (CAOV3) | Potency (CASKI) | Potency (Es-2) | Potency (HeLa) | Potency (Hek293T) | Potency (JEG-3) | Potency (OV90) | Potency (PA-1) | Potency (Tov-21-G) | Potency (Tov112D)

COc1ccc(C2=N[C@@H](c3ccc(Cl)cc3)[C@@H](c3ccc(Cl)cc3)N2C(=O)N2CCNC(=O)C2)c(OC(C)C)c1
active: Potency (PA-1) 14.1 µM
inactive: Potency (C33A) | Potency (CAOV3) | Potency (CASKI) | Potency (Es-2) | Potency (HeLa) | Potency (Hek293T) | Potency (JEG-3) | Potency (OV90) | Potency (SKOV3) | Potency (Tov112D)

Cc1ccc(S(=O)(=O)Nc2ccccc2N2CCCCC2)s1
inactive: Potency (C33A) | Potency (CAOV3) | Potency (CASKI) | Potency (Es-2) | Potency (HeLa) | Potency (Hek293T) | Potency (JEG-3) | Potency (OV90) | Potency (PA-1) | Potency (Tov-21-G) | Potency (Tov112D)

C/C1=C\CC[C@H](C)CCO[C@@H]2O[C@H](CO[C@@H]3OC[C@](O)(COC1=O)[C@H]3O)[C@@H](O)[C@H](O)[C@H]2O
inactive: Potency (C33A) | Potency (CAOV3) | Potency (CASKI) | Potency (Es-2) | Potency (HeLa) | Potency (Hek293T) | Potency (JEG-3) | Potency (OV90) | Potency (PA-1) | Potency (Tov-21-G) | Potency (Tov112D)

C[C@@H]1CCN(C(=O)N2CCCC2)C[C@@H]1N(C)c1ncnc2[nH]ccc12
inactive: Potency (C33A) | Potency (CAOV3) | Potency (CASKI) | Potency (Es-2) | Potency (HeLa) | Potency (Hek293T) | Potency (JEG-3) | Potency (OV90) | Potency (PA-1) | Potency (SKOV3) | Potency (Tov112D)

Cc1ccc(-c2ccc3c(ccc4sc5c(c43)NC[C@@H](C)NC5=O)n2)cn1
inactive: Potency (C33A) | Potency (CAOV3) | Potency (CASKI) | Potency (Es-2) | Potency (HeLa) | Potency (Hek293T) | Potency (JEG-3) | Potency (OV90) | Potency (PA-1) | Potency (SKOV3) | Potency (Tov-21-G) | Potency (Tov112D) | activity change, negative = inhibition ([1]; HiBiT) -1.05% | activity change, negative = inhibition ([1]; Viability) 10.5%

CC[C@H]1OC(=O)[C@](C)(F)C(=O)[C@H](C)[C@@H](O[C@@H]2O[C@H](C)C[C@H](N(C)C)[C@H]2O)[C@](C)(OC)C[C@@H](C)C(=O)[C@@H](C)[C@H]2N(CCCCn3cc(-c4cccc(N)c4)nn3)C(=O)O[C@]12C
inactive: Potency (C33A) | Potency (CAOV3) | Potency (CASKI) | Potency (Es-2) | Potency (HeLa) | Potency (Hek293T) | Potency (JEG-3) | Potency (OV90) | Potency (PA-1) | Potency (SKOV3) | Potency (Tov112D)
